A selection: hits, their analogues and other compounds. The true share with any hit is near 1.2%.
HTT cytoprotect – Huntington cell model cytoprotection by ATP luminescence | PC12 HTT-Q103 induced, cytoprotection, ATP luminescence, 40 h | Potency, µM (highest dose often 56.4 µM), most hits filed as activators | 230,000 tested, 0.14% active; further: nearly all actives have a fitted effect of over 45% in size
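Readout: ATPlite luminescence (ATP level). Model: stable PC12, inducible Htt exon1 Q103-GFP. Inducer: tebufenozide, 100 nM final. Compounds: dose series. No G418 in medium.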
GLA spleen mod – inhibitors or activators of human alpha-galactosidase in spleen homogenate; P06280; human spleen homogenate, 4MU-alpha-Gal fluorescence, 40 min; Potency, µM (series often up to 80 µM), usual class: inhibitors; 240,000 tested, 0.008% active; AID 2107
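Human spleen homogenate (1 ug) was the enzyme source, with 4-methylumbelliferyl-alpha-D-galactopyranoside (1 mM final) in pH 5.0 citrate buffer with 0.01% Tween-20. Compounds were titrated; after 40 min at 37C, NaOH/glycine stop, 4-MU fluorescence read; AC50 from Hill fits.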
HttQ103 aggreg – inhibitors of mutant huntingtin aggregate formation in PC12 cells; PC12 HttQ103-GFP aggregates, Acumen cytometry, 40 h; 220,000 tested, 1.1% active; Potency, µM (doses to about 46.1 µM), usual class: inhibitors; AID 1688; further: nearly all actives have a fitted effect of over 60% in size
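PC12 cells with ecdysone-inducible HTT exon1 Q103-GFP, induced by 100 nM tebufenozide, given compounds in a concentration series. GFP aggregates (1–25 um, 6 SD above background) counted in lysates by laser-scanning cytometry, 488 nm excitation.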
ERK EGF inh – blocks ERK signaling stimulated by EGF. HEK293-V1b, EGF-stimulated phospho-ERK AlphaScreen. Potency, µM (highest dose often 11.5 µM), actives largely listed as inhibitors. 130,000 tested, 0.41% active. AID 1454; further: nearly all actives have a fitted effect of over 55% in size
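Compounds are titrated over HEK293-V1b cells kept overnight in 1% FBS. After 30 min at 37C, EGF (25 nM final) triggers ERK phosphorylation for 5 min, measured by AlphaScreen in lysates.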
GLA inh pH 4.5 – alpha-galactosidase A (human) inhibition, pH 4.5. P06280. purified enzyme, 4-MU-alpha-Gal fluorescence, pH 4.5. activity change, negative = inhibition, % at 105 µM. 230,000 tested, under 10 active
Target sequence (P06280 whole entry, looked up): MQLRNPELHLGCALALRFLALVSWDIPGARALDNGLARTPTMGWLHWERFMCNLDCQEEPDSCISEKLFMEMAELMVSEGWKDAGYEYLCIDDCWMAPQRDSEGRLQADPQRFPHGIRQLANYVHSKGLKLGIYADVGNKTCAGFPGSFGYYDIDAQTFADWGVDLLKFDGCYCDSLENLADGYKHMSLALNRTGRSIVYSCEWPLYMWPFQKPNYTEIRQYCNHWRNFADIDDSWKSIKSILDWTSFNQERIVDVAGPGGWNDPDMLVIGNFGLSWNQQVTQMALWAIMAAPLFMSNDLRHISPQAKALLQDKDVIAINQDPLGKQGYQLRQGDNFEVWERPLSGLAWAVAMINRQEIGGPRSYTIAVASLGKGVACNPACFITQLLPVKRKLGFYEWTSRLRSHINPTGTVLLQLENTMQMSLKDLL
Hits are given with their value; [ ] = dose if it differs, or a comment. The call rests on the fitted dose curve; in most records, active means well fitted curve in the direction sought with a large enough effect; inconclusive means small, poorly fitted or top-dose-only effect, or another doubt; inactive means no such curve, though single readings can be large; an effect the other way counts as inactive or inconclusive.

How did OCCCCCNc1ncnc2ccccc12 do in these assays?
HTT cytoprotect: inactive[10 µM]; GLA spleen mod: inactive; HttQ103 aggreg: 7.9µM; ERK EGF inh: inactive; GLA inh pH 4.5: inactive

Results for CCCOC(C(=O)OC1CCN(C)CC1)(c1ccccc1)c1ccccc1 ?
HTT cytoprotect: inactive; HttQ103 aggreg: inactive

Results for O=C1OC2(c3cc(I)c(O)c(I)c3Oc3c2cc(I)c(O)c3I)c2c(Cl)c(Cl)c(Cl)c(Cl)c21 ?
GLA spleen mod: inactive

Results for CCOC(=O)c1ccc2nc(Nc3nc4ccc(F)cc4s3)sc2c1 ?
GLA spleen mod: inactive; HttQ103 aggreg: inactive; ERK EGF inh: inactive; GLA inh pH 4.5: inconclusive

How did Cc1cc(N=Nc2ccc(Cl)cc2)cc(CN2CCCC2)c1O do in these assays?
HTT cytoprotect: inactive[10 µM]; GLA spleen mod: inactive; HttQ103 aggreg: inactive[9.22 µM]; ERK EGF inh: 32µM; GLA inh pH 4.5: inactive

How did O=C(NCCc1ccccc1)c1oc2ccccc2c1COc1ccccc1 do in these assays?
HTT cytoprotect: inactive[10 µM]; GLA spleen mod: inactive; HttQ103 aggreg: 14.1µM; ERK EGF inh: inactive; GLA inh pH 4.5: inactive

Results for Cc1c(C(=O)N2CCC(C)CC2)sc2ncnc(N(C)c3ccccc3)c12 ?
HTT cytoprotect: inactive[10 µM]; GLA spleen mod: inactive; HttQ103 aggreg: 20µM; ERK EGF inh: inactive; GLA inh pH 4.5: inactive

Results for Cc1sc2ncnc(N/N=C/c3ccc(O)cc3)c2c1C ?
HTT cytoprotect: inactive[10 µM]; GLA spleen mod: inactive; HttQ103 aggreg: inactive; ERK EGF inh: inactive; GLA inh pH 4.5: inactive

What do the screens show for `C[C@@H]1CCC2[C@](C)(CO)C(O)CC[C@@]2(C)[C@@]12CC[C@](CO)(CCO)O2` (some centres undefined)?
GLA spleen mod: inactive; ERK EGF inh: inactive; GLA inh pH 4.5: inactive

Results for C[C@@H]1OC(OC2CC[C@@]3(C)C(CC[C@@]4(C)C3CC=C3C5CC(C)(C)CC[C@]5(C(=O)OC5OCC(O)[C@@H](O)[C@@H]5OC5O[C@@H](C)[C@H](O[C@H]6OC(CO)C(O)C(O)C6O)C(O)C5O)C(O)C[C@@]34C)C2(C)C)C(O)C(O)[C@H]1OC1OCC(O)C(O)[C@H]1O (some centres undefined) ?
GLA spleen mod: inactive; ERK EGF inh: 14µM; GLA inh pH 4.5: inactive

Results for CN1C(=O)C2(C(C#N)=C(N)N(c3cc(Cl)cc(Cl)c3)C3=C2C(=O)CCC3)c2ccccc21 (centres undefined) ?
HTT cytoprotect: inactive; GLA spleen mod: inactive; HttQ103 aggreg: inactive; GLA inh pH 4.5: inactive

Results for COc1ccc(S(=O)(=O)Nc2cccc(Cl)c2)cc1OC ?
HTT cytoprotect: inactive; GLA spleen mod: inactive; HttQ103 aggreg: inactive; GLA inh pH 4.5: inactive

How did COc1cc2cc3c4cc(OC)c(OC)cc4cc[n+]3c(C)c2cc1OC do in these assays?
HTT cytoprotect: inactive; GLA spleen mod: inactive; ERK EGF inh: inactive; GLA inh pH 4.5: inactive

How did CCOC(=O)c1c(C)n(-c2ccc(C)cc2)c2c(C(C(C)=O)C(=O)O)c(Br)c(O)c(O)c12 (centres undefined) do in these assays?
HTT cytoprotect: inconclusive; GLA spleen mod: inactive; HttQ103 aggreg: 12.6µM; GLA inh pH 4.5: inactive

How did CCN(CC)CCn1nc2c3c(cccc3c1=O)-c1ccccc1-2 do in these assays?
HTT cytoprotect: inactive[10 µM]; GLA spleen mod: inactive; HttQ103 aggreg: 0.63µM; ERK EGF inh: inactive; GLA inh pH 4.5: inactive

Results for O=C1[C@H]2[C@H]3[C@H](O)[C@H](O)C/C(=N/OC[C@@H](O)COCc4ccco4)[C@H]3CC[C@@H]2C(=O)N1C[C@@H]1CCCO1 ?
HTT cytoprotect: inactive[10 µM]; GLA spleen mod: inactive[17.5 µM]

How did OCCCn1c(-c2ccccc2)nc(=S)c2c1CCCC2 do in these assays?
HTT cytoprotect: 2.8µM; GLA spleen mod: inactive; GLA inh pH 4.5: inactive

Results for COc1ccc(CNC(=O)c2cc3c(C)nc4ccccc4c3o2)c(OC)c1 ?
HTT cytoprotect: inactive; GLA spleen mod: inactive; HttQ103 aggreg: 3.98µM; GLA inh pH 4.5: inactive

What do the screens show for `CCCCCCCCCCCCCCCC(=O)NC[C@@H](COP(=O)([O-])OCC[N+](C)(C)C)OCC`?
HTT cytoprotect: inactive[1.9 µM]

How did Cn1nnnc1SCCNCc1cc(Cl)ccc1OCc1ccccc1 do in these assays?
HTT cytoprotect: inactive[10 µM]; GLA spleen mod: inactive; HttQ103 aggreg: 25µM; ERK EGF inh: inconclusive; GLA inh pH 4.5: inactive

How did COc1cc(/C=N/NC(=O)c2cccc([N+](=O)[O-])c2)cc(OC)c1O do in these assays?
HTT cytoprotect: inactive; GLA spleen mod: inactive; HttQ103 aggreg: inactive; ERK EGF inh: inactive; GLA inh pH 4.5: inactive

Results for N#C/C(=C/c1ccc([N+](=O)[O-])cc1)C(N)=O ?
HTT cytoprotect: inactive; GLA spleen mod: inactive; HttQ103 aggreg: inactive; ERK EGF inh: inactive; GLA inh pH 4.5: inactive

Results for O=C(/C=C\c1ccc(O)c(O)c1)OCCc1ccccc1 ?
HTT cytoprotect: inactive[1.9 µM]

How did CCN1C(=O)[C@H]2[C@H]3[C@H](O)[C@H](O)C/C(=N/OCc4ccccc4)[C@@H]3CC[C@@H]2C1=O do in these assays?
HTT cytoprotect: inactive[10 µM]; GLA spleen mod: inactive[17.5 µM]

Results for O=C(Nc1ccccc1)NN1CC(=O)N(c2ccc(Cl)cc2)CC1=O ?
HTT cytoprotect: inactive[10 µM]; GLA spleen mod: inactive; HttQ103 aggreg: inactive[9.22 µM]; ERK EGF inh: inactive; GLA inh pH 4.5: inactive

Results for CCCNC(=O)c1cc(SC)ccc1Cl ?
HTT cytoprotect: inactive; GLA spleen mod: inactive; HttQ103 aggreg: inactive; GLA inh pH 4.5: inactive

What do the screens show for `O=C(Nc1cccc(Cl)c1)Nc1nnc(-c2ccncc2)s1`?
HTT cytoprotect: inactive[10 µM]; GLA spleen mod: inactive; HttQ103 aggreg: 13µM; ERK EGF inh: inactive; GLA inh pH 4.5: inactive

How did O=C(NNc1nc2ccc(Cl)cc2s1)c1cc(-c2cccs2)nc2ccccc12 do in these assays?
GLA spleen mod: inactive; HttQ103 aggreg: 14µM; ERK EGF inh: inconclusive; GLA inh pH 4.5: inactive

How did CC1(C)Cc2c(c(=S)nc(-c3ccccc3)n2CCO)CO1 do in these assays?
HTT cytoprotect: 20µM; GLA spleen mod: inactive; HttQ103 aggreg: inactive; GLA inh pH 4.5: inactive

Results for CCCCCCC(C)n1[nH]c(=O)c2c(C)cc(=O)[nH]c21 (centres undefined) ?
HTT cytoprotect: inactive[0.074 µM]; GLA spleen mod: inactive; HttQ103 aggreg: 11µM; GLA inh pH 4.5: inactive

How did Cn1cc(C=C2C(=O)CC(C)(C)CC2=O)c2ccccc21 do in these assays?
GLA spleen mod: inactive; HttQ103 aggreg: 0.025µM; ERK EGF inh: inactive; GLA inh pH 4.5: inactive

How did CCOc1ccc(N/C(C)=C/C(=O)c2ccc(C)o2)cc1 do in these assays?
HTT cytoprotect: inactive[10 µM]; GLA spleen mod: inactive; HttQ103 aggreg: inactive; GLA inh pH 4.5: inactive

Bioassay records as filed in PubChem BioAssay.
